In the supplement of paper PMC4709259 one finds mean cell size and cell count data, which are given here for ten molecules.

Test [1] deals with Jurkat. The experiment in a line: mean cell size (FSC-A) relative to DMSO control (fraction of control); higher = larger cells. The note with it: 48 h. In outline:
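Jurkat cells at 600 cells/µl were incubated for 1 h and then treated for 48h with the Enzo Screen-Well FDA Approved Drug Library v2.0 at 25µM, with DMSO at 0.9% (v/v) final. Compounds that reduced counts below 20% of controls were retested in 10-fold dilutions down to 25nM. Cell count and mean cell size, taken as forward scatter area, were measured by flow cytometry relative to solvent-only controls. Each plate carried 6-12 controls, and values are means of 3 biological replicates.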

In test [2] the test system is Jurkat. Briefly: cell count relative to DMSO control (fraction of control); higher = more cells (less growth inhibition). The note with it: 48 h.

Where a name gives a salt, the structure may show the parent alone. ± gives the standard deviation.

As to `O=S(=O)(O)CCS` [Mesna] (concentration: 25 µM), the mean cell size in test [1] stood at 1.06 ± 0.026. In test [2], this molecule returned a cell count of 0.769 ± 0.16.
The matching figures for `CN(C)CCc1c[nH]c2ccc(CS(=O)(=O)N3CCCC3)cc12` [Almotriptan] (concentration: 25 µM): 0.95 ± 0.053 and 0.62 ± 0.18.
For `N=C(N)NC(=O)Cc1c(Cl)cccc1Cl` [Guanfacine·HCl] (concentration: 25 µM) the same measures were 0.956 ± 0.059 and 0.695 ± 0.13.
For `Cc1nc2n(c(=O)c1CCN1CCC(c3noc4cc(F)ccc34)CC1)CCCC2O` (stereo not given) [Paliperidone] (concentration: 25 µM) the same measures were 0.985 ± 0.043 and 1.06 ± 0.063.
`CN(C)CCOC(c1ccccc1)c1ccccc1.Cn1c(=O)c2[nH]c(Cl)nc2n(C)c1=O` [Dimenhydrinate] (concentration: 25 µM): in test [1], the mean cell size was found to be 1.05 ± 0.051. This molecule also returned a cell count in test [2] of 0.558 ± 0.15.
For `CC(C)NCC(O)COc1cccc2[nH]ccc12` (stereo not given) [Pindolol] (concentration: 25 µM) the same measures were 0.976 ± 0.065 and 0.644 ± 0.16.
For `O=C1CCc2ccc(OCCCCN3CCN(c4cccc(Cl)c4Cl)CC3)cc2N1` [Aripiprazole] (concentration: 25 µM) the same measures were 1.02 ± 0.037 and 0.89 ± 0.092.
For `Clc1ccccc1C(c1ccccc1)(c1ccccc1)n1ccnc1` [Clotrimazole] (concentration: 25 µM) the same measures were 0.92 ± 0.04 and 0.591 ± 0.05.
`O=C1N=C(O)CN1N=Cc1ccc(-c2ccc([N+](=O)[O-])cc2)o1` [Dantrolene·Na] (concentration: 25 µM): the mean cell size in test [1] was 1 ± 0.021. For the same molecule, in test [2], the cell count amounted to 0.837 ± 0.068.
The matching figures for `CCN(CC)CCNC(=O)c1ccc(N)cc1` [Procainamide·HCl] (concentration: 25 µM): 1.03 ± 0.025 and 0.935 ± 0.17.
